This is an account of results in PubChem BioAssay (Tox21).

Unmarked numbers belong to inactive results. Records with an inconclusive call do not appear. Activity calls are given as the source filed them. Unless noted, calls follow the shape of the full dose curve.

The nature of assay [1]: Nuclear factor erythroid 2-related factor 2/antioxidant responsive element (Nrf2/ARE) small molecule agonists: luciferase reporter gene qHTS assay in human keratinocytes (AID 1919969). Also: nearly all actives have a fitted effect of over 35% in size. Also: potency is read from the fitted curve at half-maximal effect. Background: Reporter assays use an easily measured gene product as a stand-in for the process of interest.
For assay [2], the target named is Gonadotropin-releasing hormone receptor (Homo sapiens) (UniProt P30968). In words: Human gonadotropin-releasing hormone receptor (GnRHR) small molecule agonists, calcium flux assay in GnRHR-HEK293 cells (AID 1920063). Also: nearly all actives have a fitted effect of over 35% in size. Also: potency is read from the fitted curve at half-maximal effect. An outline of the steps: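 Compounds dissolved in DMSO are pin-transferred onto dye-loaded GnRHR-HEK293 cells, which were seeded 18 h before at 37 C/5% CO2. Calcium signal is read as fluorescence intensity at 1 s intervals for 3 min.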
A general note: Calcium assays in cells follow changes in intracellular calcium, usually with a dye or a luminescent sensor.

Assay [3] deals with KiSS-1 receptor (Homo sapiens) (UniProt Q969F8). In words: Human kisspeptin (KISS1R) small molecule agonists, calcium flux assay in KISS1R-HEK293 cells (AID 1920064; active = well fitted activation curve with a large enough effect in the repeat runs). An outline of the steps: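 Cell line: HEK293, stable human KISS1R. Dye loading 1 h at 37 C after 18 h culture. Read: kinetic fluorescence, 480/540 nm, 3 min at 1 s intervals.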
Assay [4] is described as follows: G protein-coupled receptor (GPCR) small molecule agonists, calcium flux assay: HEK293 wild type cell line counter screen (AID 1920065). An outline of the steps:
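Tox21 10K compounds, 15 concentrations each in triplicate, pin-transferred in DMSO onto dye-loaded cells; kinetic read at 480/540 nm for 3 min, 1 s intervals.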

Assay [5] in a line: p53 small molecule agonists, cell-based qHTS assay with human liver microsomes (AID 1963577).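 Also: p53 response element beta-lactamase reporter cells with liver microsomes plus NADPH.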 Put shortly:
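Metabolically competent format: test substances, human liver microsomes and NADPH (both 0.5 mg/mL final) incubated with p53RE-bla cells 16 h at 37 C. Beta-lactamase reporter signal then quantified by fluorescence.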
On the technique in general: qHTS replaces the single test concentration by a dilution series.

Assay [6] in a line: p53 small molecule agonists, cell-based qHTS assay with rat liver microsomes (AID 1963578). An outline of the steps:
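Each plate received p53RE-bla cells, then compound, then rat liver microsomes and NADPH (both 0.5 mg/mL final). Plates were held 16 h at 37 C, and beta-lactamase activity was detected with LiveBLAzer over 2 h.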

Assay [7] is described as follows: p53 small molecule agonists, cell-based qHTS assay with human liver microsomes: qHTS cell viability counter screen (AID 1963579). Also: nearly all actives have a fitted effect of over 45% in size. Also: potency is read from the fitted curve at half-maximal effect. Put shortly:
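Tox21 library compounds, delivered from DMSO stocks, were tested on p53RE-bla cells together with 0.5 mg/mL human liver microsomes and 0.5 mg/mL NADPH (final) over 16 h at 37 C; CellTiter-Glo luminescence served as the cytotoxicity measure.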

Assay [8] is described as follows: p53 small molecule agonists, cell-based qHTS assay with rat liver microsomes: qHTS cell viability counter screen (AID 1963580). Also: nearly all actives have a fitted effect of over 45% in size. Also: potency is read from the fitted curve at half-maximal effect. Put shortly:
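Cytotoxicity counter screen: intracellular ATP read by CellTiter-Glo luminescence in the p53 reporter wells. HCT-116 p53RE-bla cells were treated for 16 h at 37 C alongside rat liver microsomes and NADPH, each 0.5 mg/mL final.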

Assay [9] can be described thus: p53 small molecule agonists, cell-based qHTS assay: qHTS cell viability counter screen (AID 1963581). Also: nearly all actives have a fitted effect of over 45% in size. Put shortly:
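ATP content measured by luminescence in HCT-116 p53RE-bla cells treated 16 h at 37 C, same wells as the reporter screen.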

Assay [10] has as its target 5-hydroxytryptamine receptor 2A (Homo sapiens) (UniProt P28223). In words: 5-hydroxytryptamine receptor 2A (HTR2A) small molecule antagonists, cell-based qHTS assay (AID 1963586). Also: nearly all actives have a fitted effect of over 45% in size. An outline of the steps:
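CHO cells stably expressing human HTR2A were plated for 18 h at 37 C, then loaded with calcium dye for 1 h. Compounds were preincubated 5 min at room temperature before DOI (4 nM solution) was added. Kinetic fluorescence was read for 3 min.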

Assay [11] shares this target. In words: 5-hydroxytryptamine receptor 2A (HTR2A) small molecule agonists, cell-based qHTS assay (AID 1963587). Also: nearly all actives have a fitted effect of over 30% in size. Put shortly: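 Kinetic calcium-flux fluorescence (2 min, 1 sec intervals) after compound addition in agonist mode. HTR2A-CHO cells were cultured 18 h, then dye-loaded 1 h at 37 C.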
For assay [12], the target named is Muscarinic acetylcholine receptor M1 (Homo sapiens) (UniProt P11229). In words: Cholinergic receptor muscarinic 1 (CHRM1) small molecule antagonists, cell-based qHTS assay (AID 1963588). Also: nearly all actives have a fitted effect of over 40% in size. An outline of the steps:
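Compounds were tested at 15 concentrations in three independent runs. Dye-loaded CHRM1-CHO cells were exposed 5 min at room temperature before stimulation by acetylcholine added at 50nM. Intracellular calcium was read kinetically on FDSS for 3 min.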

Assay [13] shares this target. In words: Cholinergic receptor muscarinic 1 (CHRM1) small molecule agonists, cell-based qHTS assay (AID 1963589). Also: nearly all actives have a fitted effect of over 35% in size. Put shortly:
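Homogeneous fluorescence calcium flux, agonist mode. Human M1-expressing CHO cells; compound dosed at 15 concentrations, three independent runs; signal sampled every 1 sec.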

Assay [14] addresses Beta-2 adrenergic receptor (Homo sapiens) (UniProt P07550). In words: Adrenergic beta2 receptor (ADRB2) small molecule antagonists, cell-based qHTS assay (AID 1963592). Also: series mostly up to about 92 µM; nearly all actives have a fitted effect of over 50% in size. Put shortly: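 Assay format: CHO-ADRB2 cells, 18-20hr seeding at 37C/5% CO2, then compound plus 1nM isoproterenol agonist mix for 0.5hr RT. Homogeneous time-resolved fluorescence cAMP detection after 1hr, expressed as 665/615 nm ratio.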

Assay [15] shares this target. In words: Adrenergic beta2 receptor (ADRB2) small molecule agonists, cell-based qHTS assay (AID 1963593).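 Also: CHO cells stably overexpressing human ADRB2.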 Put shortly:
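CHO cells stably over-expressing ADRB2 were plated overnight at 37C, then dosed with compounds plus a stimulation mix containing 100uM IBMX and 25uM Ro-20-1724 for 0.5hr at room temperature. cAMP was measured by HTRF competition, 1hr.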

Assay [16] addresses D(2) dopamine receptor (Homo sapiens) (UniProt P14416). In words: Dopamine D2 receptor (DRD2) small molecule antagonists, cell-based qHTS assay (AID 1963595; active = well fitted inhibition curve with a large enough effect in the signal ratio in the repeat runs, with a control signal flat; the % refers to the signal ratio; also: potency is read from the fitted curve at half-maximal effect). Put shortly:
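Human DRD2 antagonist qHTS measuring cAMP by HTRF. The cells are exposed to compound for 10 min, then to NKH477 (200 nM) and quinpirole (12 nM) for 30 min at RT, with Ro20-1724 (0.1 mM) present throughout.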

Assay [17] can be described thus: p53 small molecule agonists, cell-based qHTS assay (AID 1963582; active = well fitted activation curve with a large enough effect in the signal ratio in the repeat runs, not every such curve was filed as active; the % refers to the signal ratio). An outline of the steps: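 16 h compound exposure (37 C) of p53 response element–bla cells, preceded by 5 h recovery at 37 C/5% CO2; read-out via LiveBLAzer B/G FRET substrate, 2 h RT, fluorescence intensity.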
Assay [18] can be described thus: cAMP Responsive Elements (CRE) small molecule agonists, cell-based qHTS assay (AID 1963590). An outline of the steps: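 HEK 293T cells stably bearing CRE-bla were plated at 2,000 cells per well and rested 18 h. Compounds, positive controls or DMSO were added for 3 h at 37 C. LiveBLAzer B/G substrate was then loaded for 2 h at room temperature.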
Assay [19] can be described thus: cAMP Responsive Elements (CRE) small molecule antagonists, cell-based qHTS assay (AID 1963591; active = well fitted inhibition curve with a large enough effect in the signal ratio in the repeat runs, not every such curve was filed as active; the % refers to the signal ratio). Put shortly:
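First, CRE-bla HEK293T cells settled 18 h at 37 C. Next, compound and 0.25 uM final NKH477 were applied for 3 h. Last, LiveBLAzer B/G substrate was loaded for 2 h at room temperature.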

Assay [20] concerns the target D(2) dopamine receptor (Homo sapiens) (UniProt P14416). In words: Dopamine D2 receptor (DRD2) small molecule agonists, cell-based qHTS assay (AID 1963594). Also: nearly all actives have a fitted effect of over 35% in size. An outline of the steps: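 cAMP accumulation in DRD2-HEK293 cells measured by HTRF after 1 h detection; compounds added 10 min before NKH477 (200nM […]) forskolin-analogue stimulation, 30 min at room temperature, with Ro20-1724 present at 0.1 mM final.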

Chain of Gonadotropin-releasing hormone receptor (Homo sapiens) (P30968 whole entry, looked up): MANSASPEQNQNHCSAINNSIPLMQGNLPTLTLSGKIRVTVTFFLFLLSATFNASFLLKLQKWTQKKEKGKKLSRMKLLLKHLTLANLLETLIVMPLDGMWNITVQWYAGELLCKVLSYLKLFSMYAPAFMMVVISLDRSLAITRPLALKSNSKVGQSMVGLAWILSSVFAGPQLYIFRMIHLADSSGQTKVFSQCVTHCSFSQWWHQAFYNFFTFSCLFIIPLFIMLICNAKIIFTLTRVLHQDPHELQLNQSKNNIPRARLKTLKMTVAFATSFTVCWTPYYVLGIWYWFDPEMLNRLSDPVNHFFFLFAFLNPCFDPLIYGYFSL
Chain of KiSS-1 receptor (Homo sapiens) (Q969F8 whole entry, looked up): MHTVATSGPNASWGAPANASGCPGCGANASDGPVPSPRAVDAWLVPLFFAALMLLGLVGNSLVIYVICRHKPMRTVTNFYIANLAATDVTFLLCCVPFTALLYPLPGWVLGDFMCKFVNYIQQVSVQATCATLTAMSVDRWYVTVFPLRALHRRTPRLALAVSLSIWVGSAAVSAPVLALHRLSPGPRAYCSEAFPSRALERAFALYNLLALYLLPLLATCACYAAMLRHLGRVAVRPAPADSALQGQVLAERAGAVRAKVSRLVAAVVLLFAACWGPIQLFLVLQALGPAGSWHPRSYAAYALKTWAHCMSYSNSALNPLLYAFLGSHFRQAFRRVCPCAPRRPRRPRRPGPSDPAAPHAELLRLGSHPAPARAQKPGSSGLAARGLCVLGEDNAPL
Chain of Muscarinic acetylcholine receptor M1 (Homo sapiens) (P11229 whole entry, looked up): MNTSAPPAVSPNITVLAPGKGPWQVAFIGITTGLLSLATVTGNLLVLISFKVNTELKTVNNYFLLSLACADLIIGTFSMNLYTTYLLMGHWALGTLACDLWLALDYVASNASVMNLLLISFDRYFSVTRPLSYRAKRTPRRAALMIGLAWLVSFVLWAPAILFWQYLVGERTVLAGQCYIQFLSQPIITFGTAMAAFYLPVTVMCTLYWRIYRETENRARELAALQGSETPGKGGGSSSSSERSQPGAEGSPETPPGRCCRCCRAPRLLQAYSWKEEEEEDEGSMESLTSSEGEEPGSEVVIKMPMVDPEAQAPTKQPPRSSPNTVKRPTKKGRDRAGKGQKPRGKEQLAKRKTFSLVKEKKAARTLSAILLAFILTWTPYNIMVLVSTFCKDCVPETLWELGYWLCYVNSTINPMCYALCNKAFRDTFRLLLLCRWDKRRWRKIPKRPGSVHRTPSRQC
Chain of 5-hydroxytryptamine receptor 2A (Homo sapiens) (P28223 whole entry, looked up): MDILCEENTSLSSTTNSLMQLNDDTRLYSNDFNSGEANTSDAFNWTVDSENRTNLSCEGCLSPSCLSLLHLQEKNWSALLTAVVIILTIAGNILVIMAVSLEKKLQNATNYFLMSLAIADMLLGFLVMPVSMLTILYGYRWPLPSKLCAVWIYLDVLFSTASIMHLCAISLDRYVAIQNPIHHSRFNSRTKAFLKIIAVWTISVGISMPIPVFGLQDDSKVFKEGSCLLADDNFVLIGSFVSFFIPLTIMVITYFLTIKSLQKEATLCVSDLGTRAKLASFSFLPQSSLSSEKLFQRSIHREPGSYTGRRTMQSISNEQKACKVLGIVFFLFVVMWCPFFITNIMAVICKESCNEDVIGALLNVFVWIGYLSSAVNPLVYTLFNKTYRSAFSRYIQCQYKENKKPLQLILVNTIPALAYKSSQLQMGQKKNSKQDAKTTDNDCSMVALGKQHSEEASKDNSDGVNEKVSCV
Chain of D(2) dopamine receptor (Homo sapiens) (P14416 whole entry, looked up): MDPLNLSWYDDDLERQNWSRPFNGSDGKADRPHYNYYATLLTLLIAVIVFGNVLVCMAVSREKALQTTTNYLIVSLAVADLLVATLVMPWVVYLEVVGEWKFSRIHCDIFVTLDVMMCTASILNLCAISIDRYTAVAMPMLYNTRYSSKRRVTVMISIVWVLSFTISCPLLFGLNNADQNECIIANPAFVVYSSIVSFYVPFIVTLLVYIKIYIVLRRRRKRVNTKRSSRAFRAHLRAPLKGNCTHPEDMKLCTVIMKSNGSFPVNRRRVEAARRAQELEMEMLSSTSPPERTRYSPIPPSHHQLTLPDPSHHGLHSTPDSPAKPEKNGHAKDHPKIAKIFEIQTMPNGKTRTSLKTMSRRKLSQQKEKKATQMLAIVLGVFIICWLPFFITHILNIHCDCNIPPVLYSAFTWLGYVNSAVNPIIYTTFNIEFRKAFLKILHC
Chain of Beta-2 adrenergic receptor (Homo sapiens) (P07550 whole entry, looked up): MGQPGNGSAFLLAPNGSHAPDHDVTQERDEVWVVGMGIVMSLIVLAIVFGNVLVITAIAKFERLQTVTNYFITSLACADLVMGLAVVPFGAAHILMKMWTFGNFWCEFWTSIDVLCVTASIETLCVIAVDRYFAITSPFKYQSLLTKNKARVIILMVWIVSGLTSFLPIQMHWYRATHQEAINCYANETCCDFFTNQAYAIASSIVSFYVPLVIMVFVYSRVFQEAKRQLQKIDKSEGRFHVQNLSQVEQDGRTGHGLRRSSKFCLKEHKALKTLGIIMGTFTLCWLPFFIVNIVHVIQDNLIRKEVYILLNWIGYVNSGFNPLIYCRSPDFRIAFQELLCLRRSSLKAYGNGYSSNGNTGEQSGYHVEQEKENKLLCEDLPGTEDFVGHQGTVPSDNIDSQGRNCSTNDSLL

Take `Cc1cc(O)c2c(c1)C(=O)c1cc(O)cc(O)c1C2=O`: the Potency in assay [1] was 33.6 µM (active). The Potency entry in assay [2], in assay [3], in assay [4], in assay [5], in assay [6] and in [7] was “inactive” in each case. Besides, the Potency result in assay [8], in assay [9], in assay [10], in assay [11], in [12] and in assay [13] was “inactive” each time. The Potency result in [14], in assay [15] and in assay [16] was “inactive” each time.
In the case of `CC(=O)Oc1ccc([N+](=O)[O-])cc1CCl`, the Potency in assay [1] was 27.3 µM (active). The Potency result in [2], in assay [3], in assay [4], in [5], in [6] and in assay [7] was “inactive” each time. Besides, the Potency result in assay [8], in assay [17], in [10], in assay [11], in [12] and in [13] was “inactive” throughout. For the same compound, the Potency entry in assay [18], in [19] and in assay [20] was “inactive” each time.
Turning to `NNc1nc(-c2ccc(N)cc2)cs1`, in [1], the Potency was 54.5 µM (active). In addition, the Potency entry in [2], in [3], in assay [4], in [5], in assay [7] and in assay [8] was “inactive” in each case. Also, the Potency result in assay [9], in [17], in [10], in assay [11], in assay [12] and in [13] was “inactive” in each case. For the same compound, the Potency entry in assay [18], in [19], in assay [20] and in [16] was “inactive” in each case.
With `Cc1cccc(Br)c1`, the Potency is 24.5 µM (active) in assay [1] and 20.6 µM (active) in [7]. Besides, the Potency entry in [2], in [3], in [4], in [5], in assay [6] and in [10] was “inactive” each time. Besides, the Potency entry in [11], in assay [13], in [14], in assay [15], in [20] and in assay [16] was “inactive” in each case.
For `CCCCCCCCCCCCOCCOS(=O)(=O)O`, the Potency result in [1], in [3], in [4], in assay [5], in [6] and in assay [8] was “inactive” throughout. The Potency result in [17], in assay [12], in assay [13], in [14], in [15] and in [16] was “inactive” in each case. Also, the Potency in [2] is 38.9 µM (active).
Turning to `O=C(/C=C/c1ccc([N+](=O)[O-])cc1)c1ccccc1`, the Potency in [1] is 54.6 µM (active); in [8], 20.5 µM (active). In addition, the Potency result in assay [2], in assay [3], in assay [4], in [5], in assay [7] and in [9] was “inactive” each time. The Potency entry in assay [17], in [10], in assay [11], in assay [12], in assay [13] and in assay [14] was “inactive” each time. Moreover, the Potency result in assay [20] was “inactive”.
`CCCOc1ccc2nc(NC(=O)OC)[nH]c2c1`: the Potency in assay [1] was 7.5 µM (active). In addition, the Potency entry in assay [2], in assay [3], in assay [4], in [5], in [6] and in assay [8] was “inactive” each time. The Potency entry in assay [10], in assay [11], in assay [12], in [13], in assay [19] and in assay [20] was “inactive” in each case. In addition, the Potency result in assay [16] is “inactive”.
As for `Oc1ccc(CCNCCCCCCNCCc2ccccc2)cc1O`, the Potency result in assay [1], in assay [2], in assay [3], in assay [4], in [5] and in [6] was “inactive” in each case. Further, the Potency result in assay [8], in assay [9], in assay [17], in assay [11], in [12] and in assay [13] was “inactive” throughout. In addition, the Potency entry in assay [19] and in assay [20] was “inactive” in each case. Besides, the Potency in assay [16] is 8.41 µM (active).
